Shown are actives, neighbours in structure and some others; about 3.5% of the full set was active somewhere.
MT1-MMP txn act: MT1-MMP promoter transcription activation | HT1080 MT1-MMP promoter luciferase reporter, luminescence, overnight; active compounds read high | activation factor at 10 µM | hit rate 0.16% among 86,000 | AID 750;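 active means activation factor of at least 2 for MT1-MMP transcription at 10 µM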
MMP-13 inhibitor: blocks human MMP13 activity | P45452 | MMP-13 fTHP FRET cleavage, Mca fluorescence | inhibition, % at 4 µM | hit rate 0.07% among 65,000;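 active means inhibition above the mean of compound-free control plate wells plus 3 SD, cut at about 14% in these data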;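 further: 0% = DMSO wells and 100% = wells with reference MMP-13 inhibitor after basal subtraction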
ERa coact pot: ER-alpha (human) coactivator binding potentiation; P03372; AID 639; TR-FRET ERalpha-LBD/SRC-Cy5 coactivator binding, 2 h; 100 = basal binding, no effect; hit rate 1.3% among 86,000; coactivator binding (% of control), % at 25.6 µM; in the data active means activity above about 200%;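 further: binding measured in presence of low estradiol as agonist stimulus; 0% = peptide alone without receptor and 100% = receptor with peptide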
Smad3 inh: Smad3 (human) transcription factor binding inhibition; P84022; TR-FRET Smad3/Dy647-FoxH1 peptide binding, europium anti-His; inhibition, % at 25 µM; hit rate 0.29% among 88,000; AID 630;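 active means compounds that reduce the energy-transfer binding signal between the protein and its labelled peptide by more than half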;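 further: 0% = Smad3 plus labelled peptide maximal FRET and 100% = peptide-only background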
Target sequence (P84022 whole entry, looked up): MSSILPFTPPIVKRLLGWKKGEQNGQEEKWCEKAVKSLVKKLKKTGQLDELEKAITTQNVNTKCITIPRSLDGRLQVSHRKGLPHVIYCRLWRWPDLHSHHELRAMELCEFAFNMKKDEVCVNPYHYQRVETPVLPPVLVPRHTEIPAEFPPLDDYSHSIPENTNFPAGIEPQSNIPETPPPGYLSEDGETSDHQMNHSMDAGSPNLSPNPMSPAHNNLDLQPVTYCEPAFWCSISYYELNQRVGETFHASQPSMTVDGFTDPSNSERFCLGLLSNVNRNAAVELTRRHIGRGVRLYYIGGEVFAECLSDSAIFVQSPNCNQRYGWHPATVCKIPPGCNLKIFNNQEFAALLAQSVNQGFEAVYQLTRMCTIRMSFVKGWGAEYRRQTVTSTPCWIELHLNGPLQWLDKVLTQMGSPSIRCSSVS
ERa SRC1 inh: blocks coactivator binding to human estrogen receptor alpha | P03372 | TR-FRET ER-alpha LBD / SRC-1 peptide, estradiol-bound | inhibition, % at 25.6 µM | hit rate 1.7% among 86,000 | AID 629; in the data active means inhibition above about 50%;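 further: 0% = receptor plus peptide control and 100% = peptide only without receptor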
ERb SRC1 inh: ER-beta (human) coactivator binding inhibition | TR-FRET ER-beta LBD / SRC1-Cy5 peptide binding; receptor agonist-loaded with 1 µM estradiol | hit rate 1.3% among 86,000 | inhibition, % at 25.6 µM | Q92731;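 active means compounds whose percent inhibition of the receptor-coactivator binding signal exceeds about 50% in the single-dose screen, limit read from the data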;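 further: 0% = receptor plus peptide wells without compound and 100% = peptide-only wells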
An asterisk follows results filed as active; [ ] = another dose, or the depositor's remark.

For O=c1c2cc(N3CCOCC3)ccc2[nH]c(=S)n1CCN1CCCC1 the results were MT1-MMP txn act 1.1, MMP-13 inhibitor -7, ERa coact pot 84, Smad3 inh 2, ERa SRC1 inh 29 and ERb SRC1 inh 15.
Screening CC(C)n1nnnc1SCC(=O)NCc1ccco1 returned MT1-MMP txn act 1.1, MMP-13 inhibitor 1, ERa coact pot 126, Smad3 inh -6, ERa SRC1 inh 1 and ERb SRC1 inh 0.
For O=C(CSc1ccc(Cl)cc1)c1ccco1 the results were MT1-MMP txn act 1.1, MMP-13 inhibitor -1, ERa coact pot 76, Smad3 inh -8, ERa SRC1 inh 80*[fluorescence artefact?] and ERb SRC1 inh 81*.
`CSc1ncc2c(n1)-c1cc(C)ccc1SC2` gave MT1-MMP txn act 1, ERa coact pot 39, Smad3 inh -3, ERa SRC1 inh 97* and ERb SRC1 inh 38.
For Cn1c(=O)c2c(nc(Oc3ccc4c(c3)OCO4)n2Cc2ccc(Br)cc2)n(C)c1=O the results were MT1-MMP txn act 1, MMP-13 inhibitor -7, ERa coact pot 103, Smad3 inh -19, ERa SRC1 inh 2 and ERb SRC1 inh 52*.
`COCCNC(=O)C(=O)Nc1ccc(Br)cc1` gave MT1-MMP txn act 1.7, ERa coact pot 99, Smad3 inh -3, ERa SRC1 inh -13 and ERb SRC1 inh -7.
CCSc1nc2ccccc2n1C(=O)Oc1ccccc1 was read as MT1-MMP txn act 1.4, ERa coact pot 497*[fluorescence artefact?], Smad3 inh -7, ERa SRC1 inh -45 and ERb SRC1 inh 4.
Screening O=C(Cn1cnc2sc(-c3ccccc3)cc2c1=O)NCc1ccccc1 returned MT1-MMP txn act 1.2, ERa coact pot 216*, Smad3 inh 4, ERa SRC1 inh 59*[fluorescence artefact?] and ERb SRC1 inh 63*[fluorescence artefact?].
CCOC(=O)Nc1ccc(OC)cc1S(=O)(=O)N1CCCCC1 was read as MT1-MMP txn act 1.1, MMP-13 inhibitor 4, ERa coact pot 66, Smad3 inh 11, ERa SRC1 inh 74*[fluorescence artefact?] and ERb SRC1 inh 74*[fluorescence artefact?].
Screening O=C(Nc1cccc(-c2nc3ccccc3[nH]2)c1)c1cccc(NC(=O)c2ccco2)c1 returned MT1-MMP txn act 1.6, MMP-13 inhibitor 2, ERa coact pot 193, Smad3 inh -5, ERa SRC1 inh 70*[fluorescence artefact?] and ERb SRC1 inh 68*[fluorescence artefact?].
Cc1cc(SCCOc2ccccc2)nc(N)n1 was read as MT1-MMP txn act 1.3, ERa coact pot 115, Smad3 inh -12, ERa SRC1 inh 2 and ERb SRC1 inh -2.
O=C(NCc1ccccn1)c1ccc2ccccc2n1 was read as MMP-13 inhibitor -3, ERa coact pot 94, Smad3 inh 2, ERa SRC1 inh -2 and ERb SRC1 inh 3.
Screening CC(=O)c1oc2ccccc2c1NC(=O)COC(=O)c1ccc(-n2nc(C)cc2C)cc1 returned MT1-MMP txn act 1.2, MMP-13 inhibitor -3, ERa coact pot 79, Smad3 inh -1, ERa SRC1 inh 75*[fluorescence artefact?] and ERb SRC1 inh 32.
`Cc1ccc2cc3cc(C(=O)NCCCN4CCCCCC4)oc3nc2c1` gave MT1-MMP txn act 1.2, MMP-13 inhibitor -140, ERa coact pot 105, Smad3 inh 0, ERa SRC1 inh 58*[fluorescence artefact?] and ERb SRC1 inh 26.
For CN1CCc2c(sc(/N=C/c3cccs3)c2C(N)=O)C1 the results were MT1-MMP txn act 1.6, MMP-13 inhibitor -34, ERa coact pot 70, Smad3 inh -3, ERa SRC1 inh 24 and ERb SRC1 inh 74*[fluorescence artefact?].
Screening Cc1ccc(NC2=CC(=O)C(=O)c3ccccc32)cc1 returned MT1-MMP txn act 1.9, ERa coact pot 109, Smad3 inh 48, ERa SRC1 inh -8 and ERb SRC1 inh 4.
Cc1c(-c2nc(N)nc(Nc3ccccc3)n2)oc2ccccc12 was read as MT1-MMP txn act 2*, MMP-13 inhibitor -1, ERa coact pot 97, Smad3 inh 1, ERa SRC1 inh 4 and ERb SRC1 inh 9.
Screening CCOc1ccc(S(=O)(=O)N2CCCC2)cc1 returned MT1-MMP txn act 1, ERa coact pot 105, Smad3 inh 3, ERa SRC1 inh -3 and ERb SRC1 inh 1.
`Cn1c(N)nc2c(nc(OCc3ccccc3)n2[C@H]2O[C@H](CO)[C@@H](O)[C@@H]2O)c1=O` gave Smad3 inh 74*.
Screening Cc1ccc(NC(=O)C(C)N2CCOCC2)c(C(=O)c2ccccc2)c1 (centres undefined) returned MT1-MMP txn act 1.1, MMP-13 inhibitor -2, ERa coact pot 112, Smad3 inh -6, ERa SRC1 inh -10 and ERb SRC1 inh -7.
`O=C1CSC(c2cn(-c3ccccc3)nc2-c2cc3ccccc3oc2=O)N1Cc1cccnc1` (centres undefined) gave MT1-MMP txn act 1.1, ERa coact pot 118, Smad3 inh -4, ERa SRC1 inh 0 and ERb SRC1 inh -4.
For CC(=O)N1CCN(c2ccc(S(=O)(=O)N3CCCCC3)cn2)CC1 the results were MT1-MMP txn act 1, MMP-13 inhibitor -4, ERa coact pot 115, Smad3 inh 10, ERa SRC1 inh 3 and ERb SRC1 inh -7.
`CCOC(=O)C(C(C)=O)c1c(Br)c(O)c(O)c2c(C(=O)c3ccc(C)cc3)coc12` (centres undefined) gave MT1-MMP txn act 1.1, MMP-13 inhibitor 6, ERa coact pot 54, Smad3 inh -4, ERa SRC1 inh 43 and ERb SRC1 inh 72*[fluorescence artefact?].
`Cc1ccc(SC(C)C(=O)N2CCCC2)cc1` (centres undefined) gave MT1-MMP txn act 1.1, MMP-13 inhibitor 2, ERa coact pot 120, Smad3 inh -4, ERa SRC1 inh -4 and ERb SRC1 inh -8.
`Cn1c(SCc2cc(=O)n3cc(Br)ccc3n2)nnc1C1COc2ccccc2O1` (centres undefined) gave MT1-MMP txn act 1.2, MMP-13 inhibitor -2, ERa coact pot 65, Smad3 inh -3, ERa SRC1 inh 68* and ERb SRC1 inh 49.
O=C(Nc1ccc2c(c1)OCO2)c1cccc2c1C(=O)N(Cc1cccnc1)C2 was read as MT1-MMP txn act 1.3, MMP-13 inhibitor -1, ERa coact pot 32, Smad3 inh 1, ERa SRC1 inh 77*[fluorescence artefact?] and ERb SRC1 inh 61*.
`CN(C1CCCCC1)S(=O)(=O)c1ccc(S(=O)(=O)N2CCN(CCC#N)CC2)cc1` gave MT1-MMP txn act 1.1, MMP-13 inhibitor -12, ERa coact pot 113, Smad3 inh 3, ERa SRC1 inh -8 and ERb SRC1 inh 54*.
For CCOC(=O)C1=C(c2ccccc2)O/C(=C(/C#N)C(F)(F)F)S1 the results were MT1-MMP txn act 0.8, ERa coact pot 168, Smad3 inh -2, ERa SRC1 inh 1 and ERb SRC1 inh 3.
Cn1cnnc1SCC(=O)c1ccco1 was read as MT1-MMP txn act 1.2, MMP-13 inhibitor 1, ERa coact pot 92, Smad3 inh -2, ERa SRC1 inh 21 and ERb SRC1 inh 12.
`Cc1cc(C(=O)CSc2nnc(-c3ccc(Cl)cc3)n2C)c(C)n1CC1CCCO1` (centres undefined) gave MT1-MMP txn act 1.2, ERa coact pot 79, Smad3 inh -10, ERa SRC1 inh 0 and ERb SRC1 inh 0.

Bioassay records from PubChem BioAssay.
